Data as given in the supplement of paper PMC10849652.
About 7,900 targets were measured; listed, in parts, are those with a hit and a random draw of the rest. About 0.6% of all pairs of compound and target were hits.

Experiments:
Experiment in all cases: log2 fold change, soluble protein after heating vs DMSO (PISA); higher = thermal stabilisation; K562 cells, 10 uM, 30 min; active = over 0.2 and 3.5 SD of the protein, either way, in both replicates (recomputed)
[1] = compound: CC1=C(C=C(C=C1)NC(=O)C2=CC(=CC=C2)C(C)(C)C#N)NC3=CC4=C(C=C3)N=CN(C4=O)C
Procedure, shortened: (§1)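 K562 cells (2×10^6 cells/mL) were treated with 10 μM compound for 30 min, and aliquots were heated for 3 min over 48°C-58°C. Pooled aliquots were extracted in PBS with 0.5% NP-40 at 4°C, and the supernatant after 21,000xg for 90 min was measured by TMTpro 16plex LC-MS/MS with channel sums equalised. Reported thermal stability, relative to control samples and from duplicates, is a log2 fold change.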

[2] = compound: CC1=C(C=C(C=C1)NC(=O)C2=CC(=CC=C2)N(C)C)NC(=O)C3=CC=C(C=C3)O
Procedure, shortened: as §1

[3] = compound: CC1=CC=C(C=C1)SC2=C3C=C(SC3=CN=C2)C(=O)N
Procedure, shortened: as §1

[4] = compound: CC1=NC(=CC=C1)C2=C(N=C(N2)C(C)(C)C)C3=CC4=NC=CN=C4C=C3
Procedure, shortened: as §1

Nexturastat A = compound: CCCCN(Cc1ccc(C(=O)NO)cc1)C(=O)Nc1ccccc1 [Nexturastat A]
Procedure, shortened: as §1

vemurafenib = compound: CCCS(=O)(=O)Nc1ccc(F)c(C(=O)c2c[nH]c3ncc(-c4ccc(Cl)cc4)cc23)c1F [vemurafenib]
Procedure, shortened: as §1

[5] = compound: CCCS(=O)(=O)Nc1ccc(F)c(C(=O)c2c[nH]c3ncc(Cl)cc23)c1F
Procedure, shortened: as §1

[6] = compound: CCCc1cc(C)[nH]c(=O)c1CNC(=O)c1cc(-c2ccnc(N3CCN(C)CC3)c2)cc2c1cnn2C(C)C
Procedure, shortened: as §1

givinostat = compound: CCN(CC)Cc1ccc2cc(COC(=O)Nc3ccc(C(=O)NO)cc3)ccc2c1 [givinostat]
Procedure, shortened: as §1

barasertib = compound: CCN(CCCOc1ccc2c(Nc3cc(CC(=O)Nc4cccc(F)c4)[nH]n3)ncnc2c1)CCOP(=O)(O)O [barasertib]
Procedure, shortened: as §1

[7] = compound: CC[C@@H]1C(=O)N(C)c2cnc(Nc3ccc(C(=O)NC4CCN(C)CC4)cc3OC)nc2N1C1CCCC1
Procedure, shortened: as §1

volasertib = compound: CC[C@@H]1C(=O)N(C)c2cnc(Nc3ccc(C(=O)N[C@H]4CC[C@H](N5CCN(CC6CC6)CC5)CC4)cc3OC)nc2N1C(C)C [volasertib]
Procedure, shortened: as §1

[8] = compound: CC[C@H](C)N1C=C(C2=C(C=C(C=C21)C3=CN=C(C=C3)N4CCNCC4)C(=O)NCC5=C(C=C(NC5=O)C)C)C
Procedure, shortened: as §1

epoxomicin = compound: CC[C@H](C)[C@@H](C(=O)N[C@@H]([C@@H](C)O)C(=O)N[C@@H](CC(C)C)C(=O)[C@]1(CO1)C)NC(=O)[C@H]([C@@H](C)CC)N(C)C(=O)C [epoxomicin]
Procedure, shortened: as §1

[9] = compound: CCn1c(C(=O)N(C2CC2)C2CC2)cc2c3c(ncn3C)c(Nc3cc(C)n(C)n3)nc21
Procedure, shortened: as §1

[10] = compound: CCn1cc(-c2ccnc3[nH]c(-c4cccc(CN(C)C)c4)cc23)c(-c2ccc(NC(=O)N(C)C)cc2)n1
Procedure, shortened: as §1

[11] = compound: CN(C)CC(=O)Nc1ccc2[nH]c(=O)c3ccccc3c2c1
Procedure, shortened: as §1

rosiglitazone = compound: CN(CCOC1=CC=C(C=C1)C[C@H]2C(=O)NC(=O)S2)C3=CC=CC=N3 (racemic) [rosiglitazone]
Procedure, shortened: as §1

[12] = compound: CN1C2=C(C3=C1C(=O)N(N=C3)CC4=CC(=CC=C4)N)SC(=C2)S(=O)C
Procedure, shortened: as §1

[13] = compound: CN1CCC(CNc2ccc3ncc(-c4cccc(OC(F)(F)F)c4)n3n2)CC1
Procedure, shortened: as §1

Measured: log2 fold change

CLINT1 isoform 3 (UniProt Q14677)
inactive: [1] -0.082 | [2] -0.001 | [3] -0.094 | [4] -0.09 | Nexturastat A 0.122 | vemurafenib -0.049 | [5] -0.073 | [6] -0.019 | givinostat -0.01 | barasertib -0.047 | [7] 0.17 | volasertib 0.047 | [8] -0.01 | epoxomicin -0.038 | [9] -0.006 | [10] 0.042 | [11] -0.06 | rosiglitazone -0.055 | [12] 0.075
active: [13] 0.259

CSNK2B (UniProt P67870)
inactive: [1] -0.019 | [2] 0.021 | [3] -0.032 | [4] 0.066 | Nexturastat A -0.021 | vemurafenib 0.026 | [5] 0.016 | [6] -0.034 | givinostat -0.03 | barasertib -0.008 | [7] -0.029 | volasertib 0.009 | [8] 0.043 | epoxomicin 0.019 | [9] 0.001 | [10] -0.051 | [11] 0.027 | rosiglitazone 0.034 | [12] -0.048 | [13] -0.176

COPS3 (UniProt Q9UNS2)
inactive: [1] -0.008 | [2] -0.013 | [3] 0.009 | [4] 0.034 | Nexturastat A -0.02 | vemurafenib 0.004 | [5] 0.011 | [6] -0.044 | givinostat -0.056 | barasertib 0.016 | [7] 0.001 | volasertib -0.017 | [8] -0.001 | epoxomicin 0.054 | [9] 0 | [10] -0.014 | [11] -0.017 | rosiglitazone 0.007 | [12] -0.038 | [13] -0.03

CS (UniProt O75390)
Chain of UniProt O75390 (O75390 whole entry, looked up): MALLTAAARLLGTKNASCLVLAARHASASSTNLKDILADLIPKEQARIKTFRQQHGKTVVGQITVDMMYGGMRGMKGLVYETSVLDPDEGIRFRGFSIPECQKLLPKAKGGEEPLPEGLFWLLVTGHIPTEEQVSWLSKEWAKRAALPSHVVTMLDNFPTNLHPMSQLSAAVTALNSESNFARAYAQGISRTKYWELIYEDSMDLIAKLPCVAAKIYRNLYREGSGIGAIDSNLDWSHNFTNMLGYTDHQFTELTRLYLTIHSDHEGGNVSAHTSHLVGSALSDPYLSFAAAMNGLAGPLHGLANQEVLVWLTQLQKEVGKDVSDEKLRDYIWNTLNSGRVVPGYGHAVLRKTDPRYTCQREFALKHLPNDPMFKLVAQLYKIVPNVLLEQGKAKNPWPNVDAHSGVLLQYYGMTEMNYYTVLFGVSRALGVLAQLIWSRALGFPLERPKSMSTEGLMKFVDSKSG
active: [13] -0.222
inactive: [1] -0.026 | [2] -0.002 | [3] 0.014 | [4] 0.07 | Nexturastat A -0.125 | vemurafenib 0.023 | [5] 0.033 | [6] 0 | givinostat -0.041 | barasertib 0.027 | [7] 0.04 | volasertib 0.158 | [8] 0.027 | epoxomicin 0.01 | [9] 0.032 | [10] -0.059 | [11] 0.032 | rosiglitazone 0.083 | [12] -0.088

CNOT1 (UniProt A5YKK6)
Chain of UniProt A5YKK6 (A5YKK6 whole entry, looked up): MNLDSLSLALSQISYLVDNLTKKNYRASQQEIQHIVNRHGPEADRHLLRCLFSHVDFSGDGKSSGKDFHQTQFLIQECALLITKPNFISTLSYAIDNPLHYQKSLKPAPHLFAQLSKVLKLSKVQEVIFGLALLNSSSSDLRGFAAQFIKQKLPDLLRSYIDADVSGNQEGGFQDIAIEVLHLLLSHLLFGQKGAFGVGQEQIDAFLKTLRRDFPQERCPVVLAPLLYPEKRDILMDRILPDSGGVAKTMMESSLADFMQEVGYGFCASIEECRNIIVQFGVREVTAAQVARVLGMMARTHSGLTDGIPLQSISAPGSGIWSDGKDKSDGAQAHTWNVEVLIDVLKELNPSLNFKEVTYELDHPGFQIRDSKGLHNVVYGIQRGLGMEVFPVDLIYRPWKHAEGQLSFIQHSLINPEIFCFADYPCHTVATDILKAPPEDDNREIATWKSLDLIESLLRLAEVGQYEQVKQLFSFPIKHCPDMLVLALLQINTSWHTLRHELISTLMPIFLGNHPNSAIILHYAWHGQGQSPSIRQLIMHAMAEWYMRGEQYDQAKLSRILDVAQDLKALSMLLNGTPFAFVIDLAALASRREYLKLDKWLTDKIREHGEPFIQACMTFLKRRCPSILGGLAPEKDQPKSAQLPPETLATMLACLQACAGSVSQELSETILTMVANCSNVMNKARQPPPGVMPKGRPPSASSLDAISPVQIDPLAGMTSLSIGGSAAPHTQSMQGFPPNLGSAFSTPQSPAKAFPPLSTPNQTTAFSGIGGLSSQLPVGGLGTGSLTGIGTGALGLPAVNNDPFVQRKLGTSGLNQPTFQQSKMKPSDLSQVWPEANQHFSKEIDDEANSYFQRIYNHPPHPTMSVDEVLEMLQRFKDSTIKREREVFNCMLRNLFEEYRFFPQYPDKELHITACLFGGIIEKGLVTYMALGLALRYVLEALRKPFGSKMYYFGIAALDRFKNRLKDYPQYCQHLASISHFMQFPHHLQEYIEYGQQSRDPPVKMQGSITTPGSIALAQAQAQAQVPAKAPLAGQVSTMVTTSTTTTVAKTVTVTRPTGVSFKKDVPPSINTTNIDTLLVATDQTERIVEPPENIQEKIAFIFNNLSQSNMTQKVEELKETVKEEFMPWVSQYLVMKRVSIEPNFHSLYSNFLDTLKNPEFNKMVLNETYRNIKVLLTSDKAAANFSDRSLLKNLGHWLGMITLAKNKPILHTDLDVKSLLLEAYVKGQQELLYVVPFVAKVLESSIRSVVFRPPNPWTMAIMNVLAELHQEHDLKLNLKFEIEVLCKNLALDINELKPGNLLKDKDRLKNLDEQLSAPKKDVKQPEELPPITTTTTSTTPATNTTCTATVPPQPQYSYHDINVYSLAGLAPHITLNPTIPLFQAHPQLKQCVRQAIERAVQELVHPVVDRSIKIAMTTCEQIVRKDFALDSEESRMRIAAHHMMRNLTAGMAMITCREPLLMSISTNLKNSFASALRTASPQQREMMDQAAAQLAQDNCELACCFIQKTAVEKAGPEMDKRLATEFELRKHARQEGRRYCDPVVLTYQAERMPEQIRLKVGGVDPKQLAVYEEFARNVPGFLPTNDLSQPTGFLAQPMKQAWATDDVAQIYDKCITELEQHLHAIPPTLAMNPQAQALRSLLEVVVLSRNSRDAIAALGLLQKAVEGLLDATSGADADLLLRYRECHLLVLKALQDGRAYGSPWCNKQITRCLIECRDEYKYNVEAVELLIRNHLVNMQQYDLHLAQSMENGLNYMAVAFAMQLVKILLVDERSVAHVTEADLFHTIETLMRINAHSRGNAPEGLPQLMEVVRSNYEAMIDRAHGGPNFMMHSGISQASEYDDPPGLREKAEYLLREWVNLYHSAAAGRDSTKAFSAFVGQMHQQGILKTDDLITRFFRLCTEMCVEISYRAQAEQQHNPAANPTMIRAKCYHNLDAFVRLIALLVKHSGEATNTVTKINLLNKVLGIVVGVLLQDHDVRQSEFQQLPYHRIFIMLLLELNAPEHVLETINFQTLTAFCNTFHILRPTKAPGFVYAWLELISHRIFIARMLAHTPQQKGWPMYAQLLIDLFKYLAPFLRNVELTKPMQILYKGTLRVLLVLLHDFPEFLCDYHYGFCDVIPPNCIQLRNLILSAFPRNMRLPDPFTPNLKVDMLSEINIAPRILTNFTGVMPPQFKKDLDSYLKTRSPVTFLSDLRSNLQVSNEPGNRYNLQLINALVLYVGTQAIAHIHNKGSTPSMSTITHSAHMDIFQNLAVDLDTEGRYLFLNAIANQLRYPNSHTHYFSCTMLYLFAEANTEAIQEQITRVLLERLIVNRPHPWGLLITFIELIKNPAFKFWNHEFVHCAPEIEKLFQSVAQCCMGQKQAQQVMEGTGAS
active: volasertib -0.312
inactive: [1] 0.016 | [2] -0.007 | [3] -0.027 | [4] 0.014 | Nexturastat A 0.062 | vemurafenib 0.044 | [5] 0.046 | [6] 0.013 | givinostat 0.044 | barasertib 0.044 | [7] -0.051 | [8] 0.056 | epoxomicin -0.028 | [9] -0.028 | [10] 0.028 | [11] 0.061 | rosiglitazone 0.013 | [12] 0.011 | [13] -0.082

CPQ (UniProt Q9Y646)
inactive: [1] 0.001 | [2] 0.025 | [3] -0.005 | [4] -0.005 | Nexturastat A -0.016 | vemurafenib 0.043 | [5] 0.006 | [6] 0.024 | givinostat 0.011 | barasertib -0.002 | [7] -0.144 | [8] -0.036 | epoxomicin 0.062 | [9] -0.011 | [10] -0.039 | [11] -0.021 | rosiglitazone -0.006 | [12] 0.032 | [13] -0.035
active: volasertib -0.27

C4A (UniProt P0C0L4)
inactive: [1] -0.154 | [2] 0.19 | [3] 0.111 | [4] 0.215 | Nexturastat A -0.008 | vemurafenib 0.148 | [5] -0.02 | [6] -0.287 | givinostat 0.001 | barasertib 0.021 | [7] -0.147 | volasertib -0.216 | [8] -0.048 | epoxomicin -0.316 | [9] -0.079 | [10] 0.197 | [11] 0 | rosiglitazone 0.154 | [12] 0.223 | [13] -0.32

CRKL (UniProt P46109)
active: [1] -1.25
inactive: [2] -0.029 | [3] 0.014 | [4] 0.019 | Nexturastat A -0.003 | vemurafenib -0.018 | [5] -0.009 | [6] -0.024 | givinostat 0.009 | barasertib 0.01 | [7] -0.012 | volasertib -0.039 | [8] 0.007 | epoxomicin 0 | [9] 0.008 | [10] 0 | [11] 0.012 | rosiglitazone 0.017 | [12] 0 | [13] -0.016

CERS2 (UniProt Q96G23)
inactive: [1] -0.02 | [2] 0.015 | [3] 0.036 | [4] 0.019 | Nexturastat A -0.083 | vemurafenib -0.018 | [5] 0.101 | [6] -0.013 | givinostat -0.038 | barasertib -0.002 | [7] -0.148 | volasertib -0.133 | [8] 0.011 | epoxomicin 0.03 | [9] -0.004 | [10] -0.001 | [11] 0.001 | rosiglitazone 0.088 | [12] 0.007
active: [13] -0.46

CSE1L (UniProt P55060)
Chain of UniProt P55060 (P55060 whole entry, looked up): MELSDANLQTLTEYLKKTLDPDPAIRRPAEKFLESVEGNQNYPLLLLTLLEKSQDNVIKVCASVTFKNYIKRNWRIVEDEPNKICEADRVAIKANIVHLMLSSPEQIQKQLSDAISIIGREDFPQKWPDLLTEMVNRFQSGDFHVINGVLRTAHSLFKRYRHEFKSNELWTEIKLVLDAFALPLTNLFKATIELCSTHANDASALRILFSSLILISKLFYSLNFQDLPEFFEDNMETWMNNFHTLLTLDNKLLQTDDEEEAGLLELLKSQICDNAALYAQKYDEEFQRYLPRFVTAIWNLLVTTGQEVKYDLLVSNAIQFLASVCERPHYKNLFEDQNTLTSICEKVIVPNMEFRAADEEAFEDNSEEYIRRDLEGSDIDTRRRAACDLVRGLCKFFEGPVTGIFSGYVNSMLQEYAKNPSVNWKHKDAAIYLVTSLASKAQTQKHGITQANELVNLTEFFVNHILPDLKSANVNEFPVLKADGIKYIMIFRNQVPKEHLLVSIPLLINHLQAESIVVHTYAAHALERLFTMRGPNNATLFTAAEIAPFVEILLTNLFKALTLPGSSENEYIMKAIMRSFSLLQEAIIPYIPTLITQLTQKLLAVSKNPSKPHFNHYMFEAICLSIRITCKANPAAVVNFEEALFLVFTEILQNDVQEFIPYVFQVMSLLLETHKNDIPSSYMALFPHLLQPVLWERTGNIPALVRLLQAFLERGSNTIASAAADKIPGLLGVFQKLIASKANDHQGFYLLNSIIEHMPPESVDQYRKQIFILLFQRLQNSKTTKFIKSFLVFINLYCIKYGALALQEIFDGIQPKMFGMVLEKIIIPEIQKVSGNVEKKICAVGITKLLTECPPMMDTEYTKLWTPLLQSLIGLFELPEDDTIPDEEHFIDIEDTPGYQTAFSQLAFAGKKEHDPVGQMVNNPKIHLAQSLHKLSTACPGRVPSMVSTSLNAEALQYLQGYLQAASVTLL
inactive: [1] 0.021 | [2] -0.006 | [3] 0.068 | [4] 0.083 | Nexturastat A -0.068 | vemurafenib 0.029 | [5] 0.063 | [6] 0.009 | givinostat 0.004 | barasertib 0.042 | [8] 0.047 | epoxomicin 0.03 | [9] 0.002 | [10] -0.068 | [11] 0.008 | rosiglitazone 0.047 | [12] -0.095 | [13] -0.181
active: [7] -0.209 | volasertib -0.403

CLUH, A0A494C0R8
inactive: [1] 0.008 | [2] -0.077 | [3] -0.02 | [4] 0.124 | Nexturastat A 0.068 | vemurafenib -0.121 | [5] -0.072 | [6] 0.016 | givinostat 0.092 | barasertib -0.043 | [7] 0.183 | volasertib 0.42 | [8] 0.006 | epoxomicin -0.017 | [9] 0.066 | [10] 0.078 | [11] 0.116 | rosiglitazone 0.068 | [12] 0.101 | [13] 0.203

CSNK2A1 (UniProt P68400)
inactive: [1] -0.047 | [2] -0.004 | [3] -0.044 | [4] 0.025 | Nexturastat A 0.034 | vemurafenib 0.006 | [5] 0.008 | [6] -0.018 | givinostat -0.003 | barasertib -0.024 | [7] 0.007 | volasertib 0.04 | [8] 0.002 | epoxomicin -0.012 | [9] 0.003 | [10] -0.117 | [11] -0.007 | rosiglitazone 0.024 | [12] -0.04 | [13] -0.233

CBR1 (UniProt P16152)
Chain of UniProt P16152 (P16152 whole entry, looked up): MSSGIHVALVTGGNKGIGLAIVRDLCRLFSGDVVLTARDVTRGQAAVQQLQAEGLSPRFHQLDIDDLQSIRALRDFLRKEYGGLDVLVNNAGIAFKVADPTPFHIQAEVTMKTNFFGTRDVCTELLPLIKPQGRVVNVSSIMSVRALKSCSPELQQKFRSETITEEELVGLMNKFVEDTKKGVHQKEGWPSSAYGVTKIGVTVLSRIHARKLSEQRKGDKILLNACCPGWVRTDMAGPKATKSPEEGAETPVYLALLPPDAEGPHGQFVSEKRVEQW
inactive: [1] 0.006 | [2] -0.023 | [3] 0.005 | [4] 0.038 | Nexturastat A -0.032 | vemurafenib -0.001 | [5] 0.074 | [6] 0.051 | givinostat 0.005 | barasertib 0.025 | [7] -0.001 | volasertib -0.041 | [8] -0.017 | epoxomicin 0.06 | [9] -0.006 | [10] 0 | [11] 0.005 | rosiglitazone 0.013 | [12] -0.077 | [13] 0.077

CASC3 (UniProt O15234)
Chain of UniProt O15234 (O15234 whole entry, looked up): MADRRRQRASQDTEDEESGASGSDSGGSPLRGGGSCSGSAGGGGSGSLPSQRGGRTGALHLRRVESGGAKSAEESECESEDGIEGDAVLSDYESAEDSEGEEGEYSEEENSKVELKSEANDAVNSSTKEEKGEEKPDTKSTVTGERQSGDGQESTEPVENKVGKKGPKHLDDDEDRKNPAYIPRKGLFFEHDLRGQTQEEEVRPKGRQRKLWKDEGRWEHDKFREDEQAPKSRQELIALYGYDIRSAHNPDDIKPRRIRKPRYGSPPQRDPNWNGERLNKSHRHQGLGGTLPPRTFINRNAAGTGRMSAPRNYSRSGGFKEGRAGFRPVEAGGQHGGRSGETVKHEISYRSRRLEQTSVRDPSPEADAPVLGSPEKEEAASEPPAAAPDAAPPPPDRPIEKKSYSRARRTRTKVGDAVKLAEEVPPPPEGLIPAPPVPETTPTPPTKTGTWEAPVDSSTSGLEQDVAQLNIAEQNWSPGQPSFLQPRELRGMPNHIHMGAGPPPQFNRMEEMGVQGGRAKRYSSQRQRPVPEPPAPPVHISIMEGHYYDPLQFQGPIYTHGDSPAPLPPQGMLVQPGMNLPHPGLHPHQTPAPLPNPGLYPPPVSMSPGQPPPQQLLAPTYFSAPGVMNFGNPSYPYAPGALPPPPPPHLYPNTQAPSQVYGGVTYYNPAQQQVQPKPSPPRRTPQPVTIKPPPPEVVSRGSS
inactive: [1] 0.043 | [2] -0.003 | [3] 0.009 | [4] -0.027 | Nexturastat A -0.004 | vemurafenib -0.156 | [5] -0.061 | [6] -0.065 | givinostat -0.045 | barasertib 0.043 | [7] 0.303 | volasertib 0.272 | [8] -0.068 | epoxomicin -0.058 | [9] 0.016 | [10] 0.087 | [11] -0.081 | rosiglitazone 0.015 | [12] 0.102 | [13] 0.02

COX5A (UniProt P20674)
Chain of UniProt P20674 (P20674 whole entry, looked up): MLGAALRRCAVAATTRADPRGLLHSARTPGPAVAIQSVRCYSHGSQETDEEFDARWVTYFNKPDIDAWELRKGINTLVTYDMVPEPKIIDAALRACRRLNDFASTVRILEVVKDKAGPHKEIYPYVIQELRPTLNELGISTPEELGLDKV
inactive: [1] -0.005 | [2] -0.074 | [3] 0 | [4] -0.016 | Nexturastat A 0.072 | vemurafenib 0.165 | [5] -0.114 | [6] -0.093 | givinostat -0.092 | barasertib 0.085 | [7] 0.048 | volasertib -0.08 | [8] -0.081 | epoxomicin 0.234 | [9] -0.018 | [10] 0.072 | [11] -0.001 | rosiglitazone -0.042 | [12] -0.063 | [13] 0.269

CSTF3 (UniProt Q12996)
inactive: [1] -0.038 | [2] 0.014 | [3] -0.005 | [4] 0.006 | Nexturastat A -0.072 | vemurafenib -0.005 | [5] -0.008 | [6] -0.029 | givinostat -0.05 | barasertib 0.007 | [7] 0.061 | volasertib 0.091 | [8] -0.028 | epoxomicin -0.029 | [9] 0 | [10] -0.038 | [11] -0.002 | rosiglitazone 0.003 | [12] -0.048 | [13] 0.13
